From PubChem BioAssay
Hits are enriched below; roughly 1.1% of the tested compounds scored in any of these assays.
gsp antagonist – antagonizes gsp, the McCune-Albright syndrome mutation | gsp-mutant cells, cAMP HTRF, 30 min | Potency, µM (highest dose often 76.9 µM), for the others: at the top dose activity change, negative = inhibition, usual class: inhibitors | hit rate 0.4% among 340,000 | AID 624288; calls by dose curve; cell line not stated here;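 note: intracellular cAMP measured with PDE inhibitor Ro 20-1724 present during compound exposure; potency is the fitted concentration of half-maximal effect; % is set by controls: 0 for no effect and ±100 for the full control effect; nearly all actives have a fitted effect of over 65% in size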
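HTRF cAMP read-out (cAMP-d2 plus anti-cAMP antibody-K in lysis buffer, 30 min RT). Before lysis, cells are exposed to compounds with […] for 30 min at 37C in DPBS containing Ca/Mg, BSA and Tween 20.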
Tb PFK inh-1 – blocks T. brucei phosphofructokinase; T. brucei PFK, ADP-Glo luminescence; Potency, µM (doses to about 57.5 µM), inactives show top-dose activity, negative = inhibition, actives largely listed as inhibitors; O15648; hit rate 0.17% among 330,000;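 note: potency is the fitted concentration of half-maximal effect; 0% = uninhibited 1x PFK enzyme wells and -100% = no-enzyme wells; nearly all actives have a fitted effect of over 60% in size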
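PFK 1.25 nM, F6P 0.5 mM, ATP 0.1 mM, 0.1 M TEA pH 8.0, 5 mM MgCl2, 0.01% Tween20, 0.1% BSA; 45 min RT. ADP-Glo readout. qHTS titration up to 57 uM; curves fitted, compounds curve-classed.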
gsp ag – agonists of gsp mutant (McCune-Albright syndrome); gsp mutant cells, cAMP HTRF, 30 min; Potency, µM (doses to about 76.9 µM), for inactives: at the highest dose activation (cAMP increase), hits mostly activators; hit rate 0.13% among 340,000; active = well fitted activation curve with a large enough effect; inconclusive = small, poorly fitted or top-dose-only effect, or another doubt; inactive = no such curve, though single readings can be large or run the other way; cell line not stated here;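 note: phosphodiesterase inhibitor Ro 20-1724 added with compounds to block cAMP breakdown; potency is the fitted concentration of half-maximal effect; nearly all actives have a fitted effect of over 60% in size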
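Cells in DMEM/10% FBS with G418 were pretreated with compounds in DMSO plus […] (300 uM stock) for 30 min at 37C. cAMP was measured by HTRF (cAMP-d2 plus anti-cAMP antibody-K) after 30 min at room temperature.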
p53 reactivator – mutant p53 re-activation in reporter cells; AID 504706; H1299 p53-A138V BP100-luciferase reporter, luminescence, 24 h; hit rate 0.063% among 320,000; Potency, µM (top dose mostly 92.2 µM), without a hit: top-dose activity change, positive = activation, hits mostly activators; note: potency is the fitted concentration of half-maximal effect; % of control where 0% means no effect; nearly all actives have a fitted effect of over 45% in size
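p53-null H1299 cells stably carrying temperature-sensitive p53-A138V and a BP100-luciferase reporter were pinned with compounds (4-point, 1:5 series) and held 24 hrs at 37 deg C. Luminescence was read 10 min after detection reagent.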
RXFP1 ag – RXFP1 (human) receptor agonism; Q9HBX9; HEK293T-RXFP1 cAMP TR-FRET, 30 min; response scale: percent of porcine relaxin response, buffer zero; Potency, µM (doses to about 57.5 µM), inactives show top-dose activation, actives largely listed as activators; hit rate 0.3% among 370,000; AID 2676; note: potency is the fitted concentration of half-maximal effect; % is set by controls: 0 for no effect and ±100 for the full control effect; nearly all actives have a fitted effect of over 60% in size
Target sequence (Q9HBX9 whole entry, looked up): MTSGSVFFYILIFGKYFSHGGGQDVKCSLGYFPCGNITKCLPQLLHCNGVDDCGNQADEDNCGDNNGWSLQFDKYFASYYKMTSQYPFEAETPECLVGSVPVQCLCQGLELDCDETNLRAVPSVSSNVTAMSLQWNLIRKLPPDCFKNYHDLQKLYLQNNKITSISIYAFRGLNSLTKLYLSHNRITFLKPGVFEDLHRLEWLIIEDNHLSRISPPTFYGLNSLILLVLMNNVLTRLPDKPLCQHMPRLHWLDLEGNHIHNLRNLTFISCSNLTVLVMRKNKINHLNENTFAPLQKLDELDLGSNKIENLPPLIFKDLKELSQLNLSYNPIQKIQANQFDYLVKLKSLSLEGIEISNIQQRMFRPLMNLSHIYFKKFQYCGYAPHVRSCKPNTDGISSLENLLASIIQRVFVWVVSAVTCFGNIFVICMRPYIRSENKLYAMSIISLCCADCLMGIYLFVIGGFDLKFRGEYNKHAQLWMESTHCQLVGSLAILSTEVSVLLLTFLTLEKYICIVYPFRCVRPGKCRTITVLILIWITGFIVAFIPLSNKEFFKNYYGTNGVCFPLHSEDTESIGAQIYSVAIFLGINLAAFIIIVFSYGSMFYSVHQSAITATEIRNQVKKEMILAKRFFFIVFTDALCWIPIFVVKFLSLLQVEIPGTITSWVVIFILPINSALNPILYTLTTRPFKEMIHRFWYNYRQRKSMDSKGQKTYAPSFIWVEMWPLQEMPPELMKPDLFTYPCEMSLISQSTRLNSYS
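Agonist response is measured as cAMP accumulation in an RXFP1-transfected HEK293T line under PDE4 inhibition. Values are scaled between buffer-only and 29 nM porcine relaxin, and EC50s come from standard Hill equation fits.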
RXFP1 antagonist – antagonists of human relaxin receptor RXFP1; Q9HBX9; HEK293-RXFP1, relaxin-stimulated cAMP HTRF, 30 min; active compounds read low; activity change, negative = inhibition, % at 57.5 µM; hit rate 0.59% among 350,000; AID 1259400;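 active = activity change of -60% or lower, but not beyond a set lower limit; inconclusive = change between -60% and -40%, or beyond the set limit; inactive = change above -40%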; note: % is set by controls: 0 for no effect and ±100 for the full control effect
Tb PFK KinaseGlo – Tb phosphofructokinase inhibition, orthogonal luminescence | shares compounds with Tb PFK inh-1 | Potency, µM (titrated, usually from 57.5 µM), for inactives: top-dose inhibition | Tb PFK enzyme, ATP depletion, Kinase-Glo Plus luminescence | AID 504636 | hit rate 47% among 1,100; calls by dose curve; note: potency is the fitted concentration of half-maximal effect; nearly all actives have a fitted effect of over 60% in size
Tb PFK inh-2 – T. brucei PFK enzyme inhibition, hit validation. Potency, µM (titrated, usually from 57.5 µM), inactives show top-dose activity change, negative = inhibition, usual class: inhibitors. shares compounds with Tb PFK inh-1. purified T. brucei PFK, ADP-Glo luminescence, 45 min. AID 504637. hit rate 41% among 1,100;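 note: potency is the fitted concentration of half-maximal effect; plate controls were full PFK enzyme control for no effect and no enzyme control for full effect; nearly all actives have a fitted effect of over 60% in size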
* marks the source's active call; other numbers are inactive results; ? = inconclusive; / = no result given; [ ] = another dose, or the depositor's remark. Unless noted, calls come from the whole dose curve; as a rule, active = well fitted curve in the direction sought with a large enough effect; inconclusive = small, poorly fitted or top-dose-only effect, or another doubt; inactive = no such curve, though single readings can be large; an effect the other way counts as inactive or inconclusive.

SMILES	gsp antagonist	Tb PFK inh-1	gsp ag	p53 reactivator	RXFP1 ag	RXFP1 antagonist	Tb PFK KinaseGlo	Tb PFK inh-2
O=c1[nH]c(=O)n(Cc2ccccc2Cl)c(O)c1C=Nc1ccc(F)cc1	4%	1%	-20%	-4%	11%	22	/	/
CCOC(=O)C1CCN(/C=C2/C(=O)NC(=O)N(c3cccc(C)c3C)C2=O)CC1	7%	-1%	-48%	-3%	-3%	7	/	/
NNC(=O)CNc1cccc(Cl)c1	4%	12µM*	-2%	-2%	1%	4	24µM*	27µM*
O=c1[nH]c(O)c(C=Nc2cccc(F)c2)c(=O)[nH]1	-2%	-1%	-9%	4%	0%	5	/	/
Cc1cccc(C(=O)OCC(=O)c2ccc(CC(=O)N3CCOCC3)s2)c1C	-1%	?	-1%	24%	2%	-3	?	-17%
Cc1ccc(C(=O)O)cc1NC(=S)NC(=O)Cc1ccccc1	-9%	?	10%	7%	0%	0	-27%	?
O=C(COc1ccc(Cl)cc1Cl)Nc1ccc(S(=O)(=O)NC2=NCCCCC2)cc1	-7%	15µM*	-30%	-13%	-2%	3	?	30µM*
Clc1ccc(Cn2ccnc2)cn1	1%	0%	16%[15.4 µM]	0%	0%	5	/	/
CN1CCc2c(c(N3CCCCC3)nc3n[nH]c(N)c23)C1	1%	4%	-73%	-3%	-1%	-18	/	/
O=c1c2ccccc2nc(Cc2ccccc2)n1-c1ccccc1	-1%	3%	-10%	/	0%	-27	/	/
COc1cc(/C=C/c2nc3ccccc3c(=O)n2-c2ccccc2O)ccc1O	-34%	-3%	28%[15.4 µM]	20%	0%	0	/	/
O=c1c2ccccc2nc2n1CCC2	11%	?	2%	5%	0%	2	27µM*	17µM*
O=C(Nc1ccc(F)c([N+](=O)[O-])c1)c1cccn(Cc2ccccc2)c1=O	/	/	/	/	-3%	/	/	/
Cc1cccn2c(=O)c(C=Nc3ccccc3)c(NCc3ccco3)nc12	3%	-1%	-44%	25%	2%	-22	/	/
CN1C(=O)CN=C(c2ccc(Cl)cc2)c2cc(Cl)ccc21	-7%	1%	/	-3%	-1%	/	/	/
CC12CCC(=O)C=C1CCC1C2C(O)CC2(C)C(O)CCC12 (stereo not given)	-5%	/	-7%	/	/	-8	/	/
O=C(COC(=O)CCc1c[nH]c2ccccc12)Nc1ccc([N+](=O)[O-])cc1	?	6%	-34%	-3%	4%	-10	/	/
COc1ccc2[nH]c(C)c(CCN3CCC(=O)C(C)C3C)c2c1 (stereo not given)	3%	0%	-32%	3%	2%	-1	/	/
Cc1nc(SCC(=O)c2ccc(F)cc2)n[nH]1	1%	21µM*	10%	-42%	-1%	2	?	?
C[C@@H]1CN([C@H](C)CO)C(=O)CCCn2nncc2CO[C@H]1CN(C)C(=O)Nc1ccc(N2CCCCC2)cc1	/	/	-28%	/	/	-13	/	/
N#Cc1ccc(OCC(=O)Nc2ccc(S(=O)(=O)N3CCOCC3)cc2)cc1	-15%	12µM*	/	-5%	/	/	12µM*	30µM*
O=C1OC(/C(=C\Nc2ccc(F)cc2F)[N+](=O)[O-])c2ccccc21 (stereo not given)	?	?	-28%[15.4 µM]	-11%	0%	-29	3%	-1%
O=[N+]([O-])c1ccc(CSc2nnc(-c3cnccn3)o2)cc1	17%	24µM*	9%	18%	2%	-1	?	?
CCc1nnc(NC(=O)CSc2ccc(-c3ccco3)nn2)s1	14%	?	1%[15.4 µM]	2%	16%	-7	/	/
Nc1nnc(Cc2cccc(Br)c2)s1	14%	?	-10%	0%	4%	3	21µM*	30µM*
SMILES	gsp antagonist	Tb PFK inh-1	gsp ag	p53 reactivator	RXFP1 ag	RXFP1 antagonist	Tb PFK KinaseGlo	Tb PFK inh-2
CC(O)CNc1ccc([N+](=O)[O-])c2cccnc12 (stereo not given)	-13%	0%	2%	-4%	-1%	0	/	/
Cc1cc(=O)[nH]c(Nc2ccc(Cl)cc2)n1	9%	21µM*	-23%	23%	0%	-8	8.5µM*	19µM*
Cc1cc(NS(=O)(=O)c2ccc(NC(=S)NCc3ccccc3)cc2)no1	7%	19µM*	?	0%	0%	5	24µM*	?
COc1ccc(OC(=O)Nc2ccccc2)cc1	11%	-4%	-1%	?	-1%	5	/	/
Nc1nc2ccccc2n1CCOc1ccc(F)cc1	13%	?	-6%	?	0%	4	13µM*	21µM*
O=C(COC(=O)Cc1ccc(F)cc1)Nc1ccc2[nH]c(=O)[nH]c2c1	6%	?	-31%	-3%	0%	3	?	?
Clc1ccc(CN2C3=NCCCN3c3ccccc32)cc1	6%[15.4 µM]	15µM*	-11%	-7%	1%	0	24µM*	30µM*
N#Cc1ccc(NC(=S)N2Cc3ccccc3-n3nncc3C2)cc1	/	/	-36%	/	/	3	/	/
CS(=O)(=O)NNC(=O)C1Cc2c(ccc3ccccc23)O1 (stereo not given)	4%	?	3%	-1%	0%	4	-28%	?
CCN(CC1CCCN(CCc2cccc(OC)c2)C1)C(=O)c1ccc(COC)o1 (stereo not given)	-1%	0%	7%	8%	3%	4	/	/
CN(C)CCn1nnnc1SCC1=C(C(=O)O)N2C(=O)[C@@H](NC(=O)Cc3csc(N)n3)[C@H]2SC1	-2%	12µM*	/	1%	2%	2	6%	-7%
C=CCn1c(O)c(C(C)=Nc2cccc(C(=O)O)c2)c(=O)[nH]c1=O	4%	8%	-39%[15.4 µM]	5%	5%	-3	/	/
Cc1cc(NC(=O)c2cccn(Cc3ccccc3)c2=O)no1	/	/	/	/	9%	/	/	/
Cc1nc(SCc2ccc(O)c([N+](=O)[O-])c2)c([N+](=O)[O-])[nH]1	-16%	?	-4%	-3%	-1%	-3	6%	-2%
N[C@@H](Cc1ccccc1)C(=O)N1C[C@H]2C[C@@H](C1)c1cccc(=O)n1C2	-6%	2%	/	12%	-3%	/	/	/
